# Records with an inconclusive call do not appear. A number with no mark means an inactive call. Calls of active or inactive are those of the source. Calls follow the shape of the full dose curve.
# Target: Thyrotropin receptor (Homo sapiens) (UniProt P16473)
# Assay: qHTS assay to identify small molecule antagonists of the thyroid stimulating hormone receptor (TSHR) signaling pathway (AID 1259385); also: nearly all actives have a fitted effect of over 20% in size
# Conditions: TSHR-HEK293 cAMP HTRF, TSH-stimulated antagonist mode; series mostly up to 92.4 µM; activity change, negative = inhibition: at the top concentration
# Source text: U.S. Tox21 Program National Center for Advancing Translational Sciences [NCATS] NIH Chemical Genomics Center [NCGC] U.S. Environmental Protection Agency [EPA] National Institutes of Environmental Health Sciences [NIEHS] National Toxicology Program [NTP] U.S. Food and Drug Administration [FDA] Tox21 Assay Overview: TSHR is the receptor for thyrotropin (thyroid stimulating hormone or TSH), a member of the glycoprotein hormone family. TSH is released by the anterior pituitary gland and is the main regulator of thyroid gland growth and development. Upon binding circulating thyrotropin, a G-protein signal cascade activates adenylyl cyclase and […] cAMP concentration is increased. cAMP is a key second messenger involved extensively in cellular signal transduction pathways associated with the majority of G-protein coupled receptors (GPCRs). The activation of these GPCRs by neurotransmitters, lipids, nucleotides, peptides and hormones results in the activation or the inhibition of plasma membrane-bound adenylate cyclase through heterotrimeric G-proteins. A cell-based TSHR assay can be used to screen chemical compounds that modulate TSHR either in agonist or antagonist mode.
# Tox21 Assay Protocol Summary: TSHR-Hek293 cells were dispensed at 800 cells/4uL/well in 1536-well white plates using a Multidrop dispenser. After the assay plates were incubated at a 37C/5% CO2 incubator for 18 hrs, 23 nL of compounds dissolved in DMSO, positive controls or DMSO only was transferred to the assay plate by a pin tool, followed by 1 ul medium containing Ro20-1724. For the antagonist mode screening, 1 uL of TSH was added on the top of the cell/compound mixtures to achieve a final agonist concentration of 1.5 ng/mL. After 30 min of incubation at room temperature, 2.5 ul/well of cAMP-d2 and 2.5 ul/well of anti-cAMP-cryptate were added respectively into the assay plates using a Flying Reagent Dispenser. The plates were incubated at room temperature for 1 hr. The fluorescence intensity in the plates was measured using an Envision plate reader. Each test compound was measured at 15 concentrations and in triplicates.
# % is scaled to controls: 0 for no effect and ±100 for the full control effect; potency is read from the fitted curve at half-maximal effect.
# Chain of Thyrotropin receptor (Homo sapiens) (P16473 whole entry, looked up): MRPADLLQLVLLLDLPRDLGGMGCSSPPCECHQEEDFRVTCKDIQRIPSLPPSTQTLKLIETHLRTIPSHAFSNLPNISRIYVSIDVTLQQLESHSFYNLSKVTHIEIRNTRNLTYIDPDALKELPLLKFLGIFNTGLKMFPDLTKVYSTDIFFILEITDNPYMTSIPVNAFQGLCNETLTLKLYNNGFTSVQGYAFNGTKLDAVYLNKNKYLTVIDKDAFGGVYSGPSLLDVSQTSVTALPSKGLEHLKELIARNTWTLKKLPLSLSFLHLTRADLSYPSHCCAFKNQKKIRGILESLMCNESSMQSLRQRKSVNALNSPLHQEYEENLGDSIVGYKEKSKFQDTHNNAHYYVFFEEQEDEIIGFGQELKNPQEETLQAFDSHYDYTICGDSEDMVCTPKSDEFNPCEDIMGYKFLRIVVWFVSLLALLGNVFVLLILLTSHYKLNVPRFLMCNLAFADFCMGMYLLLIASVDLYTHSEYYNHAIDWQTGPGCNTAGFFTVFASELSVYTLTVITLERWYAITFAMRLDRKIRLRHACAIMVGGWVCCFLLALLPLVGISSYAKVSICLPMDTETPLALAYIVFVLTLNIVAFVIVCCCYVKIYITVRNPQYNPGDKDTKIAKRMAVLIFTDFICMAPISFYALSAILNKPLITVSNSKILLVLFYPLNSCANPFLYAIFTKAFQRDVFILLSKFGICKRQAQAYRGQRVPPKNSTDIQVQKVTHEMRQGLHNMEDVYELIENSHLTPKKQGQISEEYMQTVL
SMILES,"activity change, negative = inhibition",Potency
CCC(C)O (stereo not given),-0.295%,–
Cc1oc(-c2ccccc2)nc1CCOc1cccc2c1ccn2CCC(=O)O,-0.0546%,–
CCCCCCCCCCCC(=O)OC[C@@H](O)[C@H]1OC[C@H](OCCO)[C@H]1OCCO,0.797%,–
O=[N+]([O-])c1ccc2[nH]ncc2c1,-3.7%,–
c1cc(CCCc2ccncc2)ccn1,0.347%,–
CCOC(=O)C(F)(F)F,-0.936%,–
CN1CCN(C(c2ccccc2)c2ccccc2)CC1,-1.71% [at 42.5 µM],–
Nc1cccc(S(=O)(=O)c2cccc(N)c2)c1,0.153%,–
Nc1ccc(S(=O)(=O)Nc2ccccc2)cc1,1.55% [at 42.5 µM],–
Clc1ccc2c(c1)CCc1cccnc1C2=C1CCNCC1,–,26.6 µM (active)
Cc1oc2c(NC(=O)c3c(Cl)cccc3Cl)cccc2c1C(C)(C)O,4.71%,–
C/C=C/C=C/CO,0.492%,–
CC(CSC(=O)c1ccccc1)C(=O)N1C[C@@H](Sc2ccccc2)C[C@H]1C(=O)O (stereo not given in full),-6.99% [at 19 µM],–
CCCCO,1.7%,–
O[C@@H](COc1cccc2ncccc12)CN1CCN(C2c3ccccc3[C@@H]3[C@H](c4ccccc42)C3(F)F)CC1 (stereo not given in full),4.51% [at 42.5 µM],–
O=C(CS)Nc1ccccc1,0.722% [at 42.5 µM],–
NCCCN1CCOCC1,0.952%,–
C=C(C)C(=O)OCCO,0.131%,–
COc1cc2c(cc1OC)C(C(C(=O)N(CCc1ccc(OC)c(OC)c1OC)CCc1ccc(OC)c(OC)c1OC)c1ccccc1)=NCC2 (stereo not given),-0.129% [at 42.5 µM],–
O=C(Nc1ccc(S(=O)(=O)N2CCOCC2)cc1)c1cc(Cl)ccc1NS(=O)(=O)c1ccc(Cl)s1,-4.34% [at 42.5 µM],–

SMILES,"activity change, negative = inhibition",Potency
COS(=O)(=O)C(F)(F)F,-2.61%,–
CCOc1ccc(N=Nc2ccc(/C=C/c3ccc(N=Nc4ccc(OCC)cc4)cc3S(=O)(=O)O)c(S(=O)(=O)O)c2)cc1,-5.08%,–
Cc1c(N)cccc1[N+](=O)[O-],-0.623%,–
CCCCCCc1ccc(-c2ccc(C#N)cc2)cc1,-7.8%,–
Cc1ccc(C(=O)Oc2ccc(C(O)CNC(C)(C)C)cc2OC(=O)c2ccc(C)cc2)cc1 (stereo not given),9.04% [at 42.5 µM],–
O=C1C(O)=C(O)C(=O)C(O)=C1O,2.4% [at 42.5 µM],–
CCCCCCCCCCCCCCCCCCOS(=O)(=O)O,–,68.6 µM (active)
O=C(NCCO[N+](=O)[O-])c1cccnc1,0.27% [at 42.5 µM],–
COC(C)OC,0.948%,–
CCOC(=O)C1=C[C@]2(CC)CCCN3CCc4c(n1c1ccccc41)[C@@H]32,3.2% [at 42.5 µM],–
CN1Cc2cc(C(=O)N3CCC(C4CCNCC4)CC3)ccc2NC(CC(=O)O)C1=O (stereo not given),1.62% [at 42.5 µM],–
CN(C)c1ccc(C(c2ccccc2)c2ccc(N(C)C)cc2)cc1,-5.43%,–
c1ccc(-c2ccccn2)nc1,-0.0393%,–
CC(C)=CCC/C(C)=C/CC/C(C)=C/CO,1.91%,–
NCc1ccccc1Sc1ccccc1CO,0.554% [at 42.5 µM],–
C=CC(=O)OCCOc1ccccc1,10%,–
CCOC(=O)COC(=O)c1cc(Oc2ccc(C(F)(F)F)cc2Cl)ccc1[N+](=O)[O-],1.24%,–
CCCCCCCCCc1ccc(OCCOCCO)cc1,–,25.6 µM (active)
CCCCOC(=O)CCCCCCCC(=O)OCCCC,0.368%,–
CC1CCC(=O)C1=O (stereo not given),-2.12%,–

# Reference: PubChem BioAssay (Tox21)
